Results filed as inconclusive are left out. Calls of active or inactive are those of the source. Rule for the calls, unless noted: active = hit-call score of the fitted dose curve at least 0.9, where 1 is the maximum; inconclusive = response in the unintended direction; inactive = score below 0.9.

Assay [1] is described as follows: CLD_ACTIN_6hr: CellzDirect (CLD) Gene Expression Assay for Baseline Control (Actin) at 6 hours (AID 2283676).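 Note: active means increased actin mRNA relative to DMSO vehicle.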 The method, boiled down:
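Baseline actin transcript level measured by qNPA (S1 nuclease protection, chemiluminescence) in human hepatocyte cultures 6 h after chemical exposure; 0.2% DMSO vehicle as reference, cytotoxicity noted from morphology.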

Read-out in assay [2]: Cytochrome P450 2B6 (Homo sapiens) (UniProt P20813)
Briefly: CLD_CYP2B6_6hr: CellzDirect (CLD) Gene Expression Assay for xenobiotic metabolism (CYP2B6) at 6 hours (AID 2283677).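 Note: actives raise CYP2B6 transcript above DMSO baseline so AC50 marks an inducer.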 The gist of the method: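 CYP2B6 transcript levels, read by chemiluminescent qNPA, were fitted for increase versus DMSO baseline; cultured human liver hepatocytes from two donor preparations were harvested 6 h after exposure to test chemicals at multiple concentrations.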

The nature of assay [3]: CCTE_Padilla_ZF_144hpf_TERATOSCORE: (Legacy) CCTE's 144 Hour Post-fertilization zebrafish Assay Teratoscore, Padilla Lab (AID 2283679; active = hit-call score of the fitted dose curve at least 0.9, where 1 is the maximum; inactive = score below 0.9;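 for AC50: zebrafish embryos with chorions exposed by immersion from 6-8 hpf to 5 dpf with daily renewal; teratogenicity score from eye scoring of death hatching and malformations at 144 hpf; higher score means more developmental defects relative to DMSO baseline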). The method, boiled down: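 Larvae scored by eye at 144 hpf for death, hatching and malformations after a day in clean Hanks'. Before that, daily-renewed exposure at 80 uM (0.4% DMSO, 26C) from roughly 6-8 hpf through 5 dpf, 4 embryos per chemical.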

Read-out in assay [4]: xenobiotic metabolism (CYP1A2), CYP1A2 (gene 1544)
The assay is described as follows: CLD_CYP1A2_24hr: CellzDirect (CLD) Gene Expression Assay for xenobiotic metabolism (CYP1A2) at 24 hours (AID 2283683). The gist of the method:
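CYP1A2 mRNA induction measured by quantitative nuclease protection (chemiluminescent) in human primary hepatocytes 24 h after multi-concentration chemical dosing with daily fresh solutions. DMSO (0.2%) baseline; positive-direction fitting; morphology-based cytotoxicity noted.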

Read-out in assay [5]: Broad substrate specificity ATP-binding cassette transporter ABCG2 (Homo sapiens) (UniProt Q9UNQ0)
Briefly: CLD_ABCG2_24hr: CellzDirect (CLD) Gene Expression Assay for ABC Transporter (ABCG2) at 24 hours (AID 2283685). The gist of the method: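 ABCG2 mRNA induction, read as gain of chemiluminescent signal over 0.2% DMSO, was measured by quantitative nuclease protection at 24 h. Cultured human liver hepatocytes were given fresh dosing solutions of test chemicals at several concentrations each day.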

Read-out in assay [6]: Cytochrome P450 2B6 (Homo sapiens) (UniProt P20813)
The assay is described as follows: CLD_CYP2B6_24hr: CellzDirect (CLD) Gene Expression Assay for xenobiotic metabolism (CYP2B6) at 24 hours (AID 2283686). The method, boiled down:
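qNPA chemiluminescent measurement of mRNA at 24 hours in human primary hepatocyte cultures from two donor preparations, with daily fresh dosing and 0.2% DMSO vehicle as baseline. Morphology-based cytotoxicity flagged yes/no.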

Read-out in assay [7]: Cytochrome P450 3A4 (Homo sapiens) (UniProt P08684)
Briefly: CLD_CYP3A4_24hr: CellzDirect (CLD) Gene Expression Assay for xenobiotic metabolism (CYP3A4) at 24 hours (AID 2283689). The gist of the method:
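CYP3A4 mRNA induction read by quantitative nuclease protection (chemiluminescence) 24 hr after dosing. Cultured human hepatocytes (two donor preparations) treated daily, vehicle 0.2% DMSO; phase-contrast morphology annotates cytotoxicity.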

Read-out in assay [8]: sulfotransferase (SULT2A), SULT2A1 (gene 6822)
Briefly: CLD_SULT2A_24hr: CellzDirect (CLD) Gene Expression Assay for sulfotransferase (SULT2A) at 24 hours (AID 2283694).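 For AC50: potency for increased SULT2A1 mRNA level as induction over DMSO baseline.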 The gist of the method:
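mRNA is measured by qNPA: probe hybridisation, S1 nuclease digestion, chemiluminescence, in lysates from human primary hepatocytes harvested 24 h after daily dosing. Vehicle was 0.2% DMSO. Phase-contrast microscopy flagged cytotoxicity (yes/no).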

Read-out in assay [9]: glucuronosyltransferase (UGT1A1), UGT1A1 (gene 54658)
The assay is described as follows: CLD_UGT1A1_24hr: CellzDirect (CLD) Gene Expression Assay for glucuronosyltransferase (UGT1A1) at 24 hours (AID 2283696). The gist of the method: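 UGT1A1 transcript induction was measured by quantitative nuclease protection assay (chemiluminescence) in human hepatocyte cultures 24 h after daily fresh dosing, with 0.2% DMSO as vehicle and baseline.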

Read-out in assay [10]: ABC Transporter (ABCB11), ABCB11 (gene 8647)
Briefly: CLD_ABCB11_48hr: CellzDirect (CLD) Gene Expression Assay for ABC Transporter (ABCB11) at 48 hours (AID 2283697). The gist of the method: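 Induction of ABCB11 mRNA relative to 0.2% DMSO, measured at 48 h by qNPA chemiluminescence. Cultured human hepatocytes (two donors) received fresh dosing solutions at several concentrations on two consecutive days.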

Read-out in assay [11]: Cytochrome P450 3A4 (Homo sapiens) (UniProt P08684)
The assay is described as follows: CLD_CYP3A4_48hr: CellzDirect (CLD) Gene Expression Assay for xenobiotic metabolism (CYP3A4) at 48 hours (AID 2283698). The method, boiled down:
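CYP3A4 induction read by qNPA chemiluminescence after 48 h, with fresh dosing solutions on consecutive days, in cultured human hepatocytes (two donors). Vehicle 0.2% DMSO as baseline; microscopy-based cytotoxicity annotated yes/no alongside data.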

Read-out in assay [12]: Cytochrome P450 2C19 (Homo sapiens) (UniProt P33261)
Briefly: CLD_CYP2C19_24hr: CellzDirect (CLD) Gene Expression Assay for xenobiotic metabolism (CYP2C19) at 24 hours (AID 2283687).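 Note: activity means mRNA induction above DMSO vehicle baseline.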 The method, boiled down: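 CYP2C19 mRNA was quantified by qNPA chemiluminescence after 24 h of daily dosing of cultured human primary hepatocytes from two donors; vehicle was 0.2% DMSO, and increases over DMSO baseline were fitted.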

Read-out in assay [13]: Cytochrome P450 2C9 (Homo sapiens) (UniProt P11712)
The assay is described as follows: CLD_CYP2C9_24hr: CellzDirect (CLD) Gene Expression Assay for xenobiotic metabolism (CYP2C9) at 24 hours (AID 2283688). The gist of the method:
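Induction of CYP2C9 mRNA was quantified by quantitative nuclease protection assay (chemiluminescence), gain of signal versus 0.2% DMSO vehicle, 24 h after dosing. Human primary hepatocytes (two donors) received fresh chemical daily at multiple concentrations; morphology-based cytotoxicity flagged yes/no.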

Read-out in assay [14]: Cytochrome P450 2C19 (Homo sapiens) (UniProt P33261)
Briefly: CLD_CYP2C19_6hr: CellzDirect (CLD) Gene Expression Assay for xenobiotic metabolism (CYP2C19) at 6 hours (AID 2283678). The method, boiled down: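 CYP2C19 transcript induction was quantified by quantitative nuclease protection assay with chemiluminescent read-out, 6 h after dosing. Cells were primary human hepatocytes from two donor preparations, given fresh dosing solutions daily in 0.2% DMSO vehicle. Activity was relative to DMSO.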

Read-out in assay [15]: ABC Transporter (ABCB1), ABCB1 (gene 5243)
Briefly: CLD_ABCB1_24hr: CellzDirect (CLD) Gene Expression Assay for ABC Transporter (ABCB1) at 24 hours (AID 2283684). The gist of the method: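 ABCB1 mRNA induction versus 0.2% DMSO vehicle was read by qNPA chemiluminescence at 24 h. Cultured human hepatocytes from two donor preparations received daily fresh dosing, and phase-contrast cytotoxicity calls were annotated alongside the data.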

Read-out in assay [16]: ABC Transporter (ABCB1), ABCB1 (gene 5243)
The assay is described as follows: CLD_ABCB1_48hr: CellzDirect (CLD) Gene Expression Assay for ABC Transporter (ABCB1) at 48 hours (AID 2283695). The gist of the method: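 ABCB1 mRNA was measured by quantitative nuclease protection assay (chemiluminescence) 48 h after dosing. Human hepatocyte cultures from two separate donors received fresh dosing solutions daily for two days, with 0.2% DMSO as vehicle. Positive-direction fit against DMSO.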

Read-out in assay [17]: Cytochrome P450 3A4 (Homo sapiens) (UniProt P08684)
Briefly: CLD_CYP3A4_6hr: CellzDirect (CLD) Gene Expression Assay for xenobiotic metabolism (CYP3A4) at 6 hours (AID 2283680). The method, boiled down:
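CYP3A4 mRNA induction, 6 h after dosing of cultured primary human hepatocytes from two donors, read by quantitative nuclease protection (qNPA, chemiluminescence). Vehicle 0.2% DMSO as baseline; morphology-based cytotoxicity annotated yes/no.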

Chain of Broad substrate specificity ATP-binding cassette transporter ABCG2 (Homo sapiens) (Q9UNQ0 whole entry, looked up): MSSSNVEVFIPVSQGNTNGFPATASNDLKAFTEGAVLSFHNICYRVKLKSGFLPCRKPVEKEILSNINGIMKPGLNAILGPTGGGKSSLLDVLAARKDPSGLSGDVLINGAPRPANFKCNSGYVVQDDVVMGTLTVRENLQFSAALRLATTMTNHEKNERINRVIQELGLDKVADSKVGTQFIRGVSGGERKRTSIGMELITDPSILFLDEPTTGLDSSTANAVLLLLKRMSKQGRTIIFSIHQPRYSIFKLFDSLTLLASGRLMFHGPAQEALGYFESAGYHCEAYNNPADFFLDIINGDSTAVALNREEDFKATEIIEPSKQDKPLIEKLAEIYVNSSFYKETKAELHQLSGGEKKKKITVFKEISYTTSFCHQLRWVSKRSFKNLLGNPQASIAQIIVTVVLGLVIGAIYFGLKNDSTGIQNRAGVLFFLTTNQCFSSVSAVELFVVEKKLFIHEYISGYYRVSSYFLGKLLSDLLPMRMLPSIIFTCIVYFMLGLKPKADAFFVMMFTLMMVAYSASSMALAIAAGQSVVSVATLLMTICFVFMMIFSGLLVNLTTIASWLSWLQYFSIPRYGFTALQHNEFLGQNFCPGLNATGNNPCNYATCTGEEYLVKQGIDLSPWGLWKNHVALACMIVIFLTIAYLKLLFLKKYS
Chain of Cytochrome P450 2C19 (Homo sapiens) (P33261 whole entry, looked up): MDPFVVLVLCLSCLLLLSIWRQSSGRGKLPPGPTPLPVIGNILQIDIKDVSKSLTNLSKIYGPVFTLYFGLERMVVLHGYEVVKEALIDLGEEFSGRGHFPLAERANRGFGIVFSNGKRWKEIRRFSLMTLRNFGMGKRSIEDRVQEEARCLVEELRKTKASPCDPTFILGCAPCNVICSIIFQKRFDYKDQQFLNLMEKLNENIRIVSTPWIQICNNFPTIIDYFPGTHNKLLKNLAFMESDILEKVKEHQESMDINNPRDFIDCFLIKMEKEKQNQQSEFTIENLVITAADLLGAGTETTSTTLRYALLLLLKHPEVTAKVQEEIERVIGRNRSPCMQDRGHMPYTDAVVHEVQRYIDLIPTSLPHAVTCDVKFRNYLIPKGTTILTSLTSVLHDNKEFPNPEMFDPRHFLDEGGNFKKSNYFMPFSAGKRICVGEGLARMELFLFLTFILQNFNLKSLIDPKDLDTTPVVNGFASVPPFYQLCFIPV
Chain of Cytochrome P450 3A4 (Homo sapiens) (P08684 whole entry, looked up): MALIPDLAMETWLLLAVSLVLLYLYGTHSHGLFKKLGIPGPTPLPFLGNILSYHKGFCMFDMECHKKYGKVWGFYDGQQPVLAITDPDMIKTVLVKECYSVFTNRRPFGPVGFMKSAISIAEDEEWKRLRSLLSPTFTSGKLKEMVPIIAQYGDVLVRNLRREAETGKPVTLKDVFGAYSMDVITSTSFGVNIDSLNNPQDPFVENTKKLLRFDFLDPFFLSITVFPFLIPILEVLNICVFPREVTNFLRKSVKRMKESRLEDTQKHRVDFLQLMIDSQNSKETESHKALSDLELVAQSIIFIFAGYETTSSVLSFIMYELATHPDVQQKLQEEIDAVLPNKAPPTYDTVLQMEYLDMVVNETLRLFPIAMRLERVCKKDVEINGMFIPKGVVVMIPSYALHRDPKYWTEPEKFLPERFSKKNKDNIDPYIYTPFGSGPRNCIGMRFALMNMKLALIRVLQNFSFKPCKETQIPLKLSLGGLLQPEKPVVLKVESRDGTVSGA

`COc1ccc(-c2ccccc2)cc1NNC(=O)OC(C)C`: the call in assay [1], in assay [5], in assay [7], in assay [9], in assay [10] and in [11] was inactive. For the same compound, the AC50 was 6.49 µM (active) in assay [2]; 17.8 µM (active) in assay [3]; 0.255 µM (active) in assay [4]; 4.09 µM (active) in [6]; 33.5 µM (active) in assay [8].
On to `CCCC(=NOCC)C1=C(O)CC(CC(C)SCC)CC1=O` (stereo not given), for which the compound was called inactive in assay [1], in [2], in assay [3], in assay [5], in assay [12] and in [13]. Besides, the result in [8], in [9] and in [10] was inactive. In assay [7], the AC50 was 32.9 µM (active).
As to `COC(=O)NS(=O)(=O)c1ccc(N)cc1`, the outcome in [1], in [2], in [14], in assay [3], in [4] and in [15] was inactive. The outcome in assay [12], in assay [7], in [8], in assay [16], in assay [9] and in assay [10] was inactive.
For `CC(C)N1C(=O)N(c2ccccc2)CSC1=NC(C)(C)C`, the call in assay [1], in assay [5], in [13], in assay [8] and in assay [9] was inactive. The AC50 in [2] was 7.11 µM (active); in assay [3] it was 1.48 µM (active); in [7], 20 µM (active).
Consider `N#Cc1c(Cl)cccc1Cl`, for which the compound was classed as inactive in [1], in assay [14], in assay [3], in [15], in assay [5] and in assay [13]. In addition, the compound was classed as inactive in assay [7] and in [9]. The AC50 in assay [2] is 4.85 µM (active); in assay [6], 4.46 µM (active).
Turning to `COC(=O)c1c(C(F)F)nc(C(F)(F)F)c(C2=NCCS2)c1CC(C)C`, the call in [1], in assay [14], in [17], in assay [5], in [13] and in [7] was inactive. In addition, the compound was classed as inactive in assay [9]. In addition, the AC50 is 0.277 µM (active) in assay [2]; 51.4 µM (active) in assay [3]; 9.96 µM (active) in [4]; 7.48 µM (active) in assay [6]; 20 µM (active) in [8]; 1.9 µM (active) in assay [11].
Turning to `CCSC(=O)N1CCCCCC1`, the compound was called inactive in assay [1], in assay [3], in assay [4], in assay [15], in [12] and in [13]. Further, the compound was called inactive in assay [8] and in assay [9]. The AC50 in assay [2] is 2.28 µM (active); in assay [7], 0.0865 µM (active).
Take `CN=C=S`: the compound was classed as inactive in assay [1], in [14], in assay [4], in [5], in [12] and in assay [13]. Also, the outcome in assay [7], in assay [8] and in assay [9] was inactive. The AC50 in [2] is 4.85 µM (active); in [3], 2.93 µM (active).
